According to PubChem BioAssay (NCI):
Several values for one entry are separate records, joined by “and”; a condition that tells them apart may be missing. Equal entries are not always repeated. About 79,000 compounds went through this panel and 15% of them were active in at least one assay; those are over-represented in the sample as a whole. Cut-off read from the data, not from the text of the source: active = growth inhibition above about 70%; inactive = the rest. Where a SMILES comes first, the peptide text is derived from it. [ ]: non-standard residue; d: D form. ξ: configuration not given here. ξF = NC(Cc1ccccc1)C(=O)O

Legend:
[1] = NCI Yeast Anticancer Drug Screen. Data for the rad50 strain (AID 155);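 note: 0% = growth of vehicle-only cultures of the same strain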; conditions: S. cerevisiae rad50 strain growth inhibition; at 50.0 µM; active compounds read high
Outline: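 A DNA repair-deficient yeast mutant serves as the test organism; compound-induced growth inhibition is calculated against vehicle-treated cells.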

[2] = NCI Yeast Anticancer Drug Screen. Data for the mec2-1 strain (AID 157); conditions: S. cerevisiae mec2-1 strain, at 50.0 µM, active compounds read high
Outline: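 Test agents were screened against the mec2-1 yeast strain, with defined DNA repair or cell cycle alteration. Growth was scored as inhibition against vehicle-only controls.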

[3] = NCI Yeast Anticancer Drug Screen. Data for the sgs1 mgt1 strain (AID 161);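 note: 0% = growth of cultures given vehicle only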; conditions: S. cerevisiae sgs1 mgt1 strain, at 50.0 µM, active compounds read high
Outline: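 Test agents were incubated with a DNA-repair-mutant yeast strain. Growth was then read and compared against vehicle-treated controls.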

[4] = NCI Yeast Anticancer Drug Screen. Data for the cln2 rad14 strain (AID 165);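 note: 0% = growth equal to vehicle treated cultures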; conditions: S. cerevisiae cln2 rad14 strain, at 50.0 µM, active compounds read high
Outline: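 Growth of compound-exposed yeast (cln2 rad14 genotype) measured and expressed as inhibition relative to vehicle.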

[5] = NCI Yeast Anticancer Drug Screen. Data for the bub3 strain (AID 167); conditions: S. cerevisiae bub3 mutant strain, at 50.0 µM, active compounds read high
Outline: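 Inhibition values come from growth of compound-treated mutant yeast normalised to vehicle-treated controls.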

[6] = NCI Yeast Anticancer Drug Screen. Data for the mlh1 rad18 strain (AID 175); conditions: S. cerevisiae mlh1 rad18 strain growth inhibition; at 50.0 µM; active compounds read high
Outline: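 In this whole-cell yeast screen, a strain with altered DNA damage repair is challenged with compound, and its growth is measured against matched vehicle-treated controls.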

Measured: growth inhibition

NCC(=O)NC(Cc1ccccc1)C(=O)O (stereo unspecified) (H-Gly-[ξF]-OH)
inactive: [1] -28.9% and -14.6% | [2] -14.6% and -12.2% | [3] -1% and -20.6% | [4] -3.9% and -2.65% | [5] -8.25% and -10% | [6] -3.75% and -13.3%

CCc1ccc(N)cc1
inactive: [1] -16.4% and -3.75% | [2] -16.6% and 4.3% | [3] -23.4% and -4.25% | [4] -5.55% and -28.5% | [5] -16.5% and -11.1% | [6] -16.7% and 4.35%

Cc1cc(=O)cc(C)o1
inactive: [1] -11.2% and 18.4% | [2] -12.8% and 5.6% | [3] -10.2% and -20.6% | [4] -2.45% and -47.6% | [5] 2.35% and -5.85% | [6] -8.55% and 0.05%

Cc1ccc2ccccc2[n+]1C
inactive: [1] 31.9% and -24.6% | [2] -7.45% and -34.3% | [3] -1.25% and -16.4% | [4] -36.9% and 1.2% | [5] -1.5% and -26.8% | [6] -5.4% and -20.4%

NNS(=O)(=O)c1ccc(Cl)cc1
inactive: [1] -3.5% and 13.2% | [2] -19.1% and 2.45% | [3] -5.45% and 6.6% | [4] 13.4% and -4.4% | [5] 22.9% and 9.8% | [6] -8.3% and 7%

CCC(C)NC(=O)C1C2CC3OC(=O)C1C3C2 (stereo unspecified)
inactive: [1] 9.85% and -12.7% | [2] -4.55% and 5.6% | [3] -2.75% and -18.9% | [4] -42.8% and -40.3% | [5] -9.5% and -6.5% | [6] 3.1% and -5.65%

O=C(NC(=O)c1ccccc1)NC(=O)c1ccccc1
inactive: [1] -2.6% and -1.25% | [2] -10% and -14.1% | [3] -3.35% and 1.1% | [4] 7.8% and -17.6% | [5] 8.35% and -6.25% | [6] -3.65% and -45.1%

CCCCC(CC)CCC(C)OC(=O)CCl (stereo unspecified)
inactive: [1] 15.4% and 0.5% | [2] -2.8% and -6.75% | [3] 2.5% and -19.6% | [4] -36.4% and -22.6% | [5] -6.25% and -15.2% | [6] -1.9% and 10.2%

O=C1Nc2c(cc([N+](=O)[O-])cc2[N+](=O)[O-])C1=O
inactive: [1] -8.6% and 3.1% | [2] 7.6% and -0.75% | [3] -5.1% and 2.05% | [4] -0.05% and -12.1% | [5] -2.4% and 3.95% | [6] -1.1% and 2.6%

O=C1Nc2ccccc2C(=O)C1=Ic1ccccc1
inactive: [1] 5% and -15.9% | [2] -11.6% and -15.4% | [3] -0.55% and -9.6% | [4] -6% and -25.2% | [5] -7.1% and -4.5% | [6] 4.15% and 17.8%

CCCCCC(O)C1C(=O)OC(C)C(O)/C=C/C=C/C=C/C=C\C=C(\C)C(O)CC(O)CC(O)CC(O)CC(O)CC(O)CC1O (stereo unspecified)
inactive: [1] 2.6% and 13.8% | [2] 16.9% and -17.5% | [3] -18.1% and -4.65% | [4] 68.2% and 1.3% | [5] 5.85% and 12.3% | [6] 62.3% and 6.3%

COC1OC(CO)C(O)C(O)C1N1C(=O)c2ccccc2C1=O (stereo unspecified)
inactive: [1] 9.35% and -4.5% | [2] -4.15% and 8.4% | [3] 22.6% and -3.85% | [4] 7.95% and -15.8% | [5] 12.2% and 4.45% | [6] 19% and -3.45%

CSCCC(NC(=O)COc1ccc(Cl)cc1Cl)C(=O)O (stereo unspecified)
inactive: [1] -21.3% and 16.8% | [2] -35.6% and 60% | [3] -44.5% and 34.2% | [4] 6.2% and 7.2% | [5] -23.4% and 30.6% | [6] -33.3% and 52.7%

COC(=O)C(CC(C)C)NC(=O)CN1C(=O)c2ccccc2C1=O (stereo unspecified)
inactive: [1] -12.9% and 9.2% | [2] -5.95% and 10.9% | [3] 6.75% and 4.6% | [4] 5.05% and 6.3% | [5] -10% and 7.3% | [6] -2.4% and 1.45%

CCOC(=O)C(=O)Cc1cnc2ccccc2n1
inactive: [1] 1.95% and 3.05% | [2] 7.55% and -4.8% | [3] -18.8% and -8.3% | [4] 3.6% and 10.7% | [5] -1.2% and 7.2% | [6] 16.2% and -5.05%

CN(C)CC1CCCCC(CN(C)C)C1=O (stereo unspecified)
inactive: [1] -23.1% and -15.7% | [2] -5.8% and 2.95% | [3] -14.8% and -8.7% | [4] 4.4% and -52.7% | [5] -11.8% and 7.95% | [6] -13.6% and -8.7%
